Here are results for 16 compounds from PubChem BioAssay.

Assay [1] concerns Plasmodium falciparum Sir2 (PF13_0152, Sir2A). The experiment in a line: Plasmodium falciparum Sir2A binding compounds – biochemical, small-molecule microarray, 635 nm fluorescence, primary screen (AID 1098).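 Note: score merges spot fluorescence intensity with its signal-to-noise ratio.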 The settings on record: fluorescence 635 nm, higher = more signal.
A short description of assay [2]: probe aDKK1 binding to arrayed compounds – biochemical, biotinylated probe, 635/667 nm fluorescence, primary screen (AID 1099).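 Note: score merges 667nm spot fluorescence with signal to noise across triplicate slides; reference of the scale not given here.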 The note with it: small-molecule microarray, higher = more signal.
Assay [3] can be described thus: probe aCHRDL2 binding to arrayed compounds – biochemical, biotinylated probe, 635/667 nm fluorescence, primary screen (AID 1100). The note with it: small-molecule microarray, higher = more signal.
Assay [4] can be described thus: change in splice reporter luminescence, either direction, cell-based, HEK293, spliceosome inhibition project, primary screen (AID 1101).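 Note: HEK293 cells carrying a splicing-competent luciferase reporter gene; test concentration not given here.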 The note with it: HEK293 splicing luciferase reporter, 24 h, higher = more signal, called active from +8 up or from −8 down. (In a reporter assay the amount or activity of a reporter protein is the signal.)
For assay [5], the target named is Fibroblast growth factor 10 (Homo sapiens) (UniProt O15520). The assay can be described thus: compounds binding fibroblast growth factor 10 – biochemical, small-molecule microarray, 635 nm fluorescence, primary screen (AID 1102). The settings on record: FGF10 binding, fluorescence 635 nm, higher = more signal.
Assay [6] concerns glycogen synthase kinase-3 (GSK3A per assay name; protocol says GSK3B). The assay can be described thus: compounds binding glycogen synthase kinase-3 – biochemical, small-molecule microarray, 635 nm fluorescence, GSK3A, primary screen (AID 1103). Note: the record names both GSK3A and GSK3B. The note with it: fluorescence 635 nm, higher = more signal.
The target in assay [7] is Epidermal growth factor receptor (Homo sapiens) (UniProt P00533). The experiment in a line: compounds binding epidermal growth factor receptor – biochemical, small-molecule microarray, 635 nm fluorescence, primary screen (AID 1104).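 Note: score merges 667 nm emission intensity with spot signal to noise over triplicate slides.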 The note with it: EGFR binding, higher = more signal.
For assay [8], the target named is Follistatin-related protein 3 (Homo sapiens) (UniProt O95633). The assay can be described thus: compounds binding follistatin-related protein 3 – biochemical, small-molecule microarray, 635 nm fluorescence, primary screen (AID 1105).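 Note: score merges emission near 667 nm and signal to noise per printed spot across three slides.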 The settings on record: FSTL3 binding, higher = more signal.
Assay [9] deals with Dickkopf-related protein 1 (Homo sapiens) (UniProt O94907). The assay can be described thus: small molecules binding DKK1 protein – biochemical, small-molecule microarray, 635 nm fluorescence scan, primary screen (AID 1106).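 Note: score merges emission near 667 nm with signal to noise over three replicate slides.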 The settings on record: higher = more signal.
The test system of assay [10] is Inhibin beta A chain (activin A). The experiment in a line: small molecules binding activin A – biochemical, small-molecule microarray, 635 nm fluorescence scan, primary screen (AID 1107).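 Note: mouse activin A protein probed at 4.33 µg/mL on printed slides; score merges bound-protein fluorescence near 667 nm with spot signal-to-noise.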 The settings on record: INHBA, higher = more signal.

The structures appear in SMILES notation. Activity calls are given as the source filed them.

Epidermal growth factor receptor (Homo sapiens), sequence (P00533 whole entry, looked up): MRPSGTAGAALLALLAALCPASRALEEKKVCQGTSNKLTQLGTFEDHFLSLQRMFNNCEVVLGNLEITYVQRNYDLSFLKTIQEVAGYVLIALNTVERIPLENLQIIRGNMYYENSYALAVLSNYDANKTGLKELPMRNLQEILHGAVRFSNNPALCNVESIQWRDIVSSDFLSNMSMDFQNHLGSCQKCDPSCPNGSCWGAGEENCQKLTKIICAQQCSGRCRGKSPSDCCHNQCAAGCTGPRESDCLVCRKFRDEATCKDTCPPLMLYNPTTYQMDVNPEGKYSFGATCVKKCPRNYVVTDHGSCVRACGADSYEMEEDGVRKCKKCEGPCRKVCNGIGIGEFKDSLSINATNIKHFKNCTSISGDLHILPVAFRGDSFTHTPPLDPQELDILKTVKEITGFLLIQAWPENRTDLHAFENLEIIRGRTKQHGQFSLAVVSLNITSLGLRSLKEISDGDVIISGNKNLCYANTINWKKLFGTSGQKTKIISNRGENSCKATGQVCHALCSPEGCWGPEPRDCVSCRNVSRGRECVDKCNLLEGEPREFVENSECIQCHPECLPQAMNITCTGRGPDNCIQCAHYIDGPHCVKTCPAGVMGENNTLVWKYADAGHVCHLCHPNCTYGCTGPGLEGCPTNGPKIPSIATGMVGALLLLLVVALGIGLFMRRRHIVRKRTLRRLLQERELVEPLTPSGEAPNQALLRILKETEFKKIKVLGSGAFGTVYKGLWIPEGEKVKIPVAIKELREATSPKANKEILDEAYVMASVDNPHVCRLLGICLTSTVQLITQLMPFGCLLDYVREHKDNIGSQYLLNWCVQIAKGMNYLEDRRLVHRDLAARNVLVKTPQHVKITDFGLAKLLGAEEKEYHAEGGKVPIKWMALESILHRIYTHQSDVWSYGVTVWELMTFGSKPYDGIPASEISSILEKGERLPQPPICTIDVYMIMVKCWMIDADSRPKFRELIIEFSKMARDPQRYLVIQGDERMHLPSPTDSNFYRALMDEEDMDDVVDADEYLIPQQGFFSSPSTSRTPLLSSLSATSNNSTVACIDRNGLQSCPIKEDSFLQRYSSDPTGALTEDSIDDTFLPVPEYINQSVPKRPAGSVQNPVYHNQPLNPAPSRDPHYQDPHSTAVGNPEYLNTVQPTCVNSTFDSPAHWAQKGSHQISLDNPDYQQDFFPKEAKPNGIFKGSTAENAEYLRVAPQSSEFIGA
Follistatin-related protein 3 (Homo sapiens), sequence (O95633 whole entry, looked up): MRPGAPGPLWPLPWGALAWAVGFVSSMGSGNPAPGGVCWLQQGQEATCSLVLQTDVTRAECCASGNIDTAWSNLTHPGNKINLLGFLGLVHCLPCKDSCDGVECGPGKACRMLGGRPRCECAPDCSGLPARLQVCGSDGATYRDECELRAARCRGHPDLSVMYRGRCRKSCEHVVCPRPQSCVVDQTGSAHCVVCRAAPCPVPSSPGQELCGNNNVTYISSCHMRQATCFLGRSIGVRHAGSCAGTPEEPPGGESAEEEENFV
Fibroblast growth factor 10 (Homo sapiens), sequence (O15520 whole entry, looked up): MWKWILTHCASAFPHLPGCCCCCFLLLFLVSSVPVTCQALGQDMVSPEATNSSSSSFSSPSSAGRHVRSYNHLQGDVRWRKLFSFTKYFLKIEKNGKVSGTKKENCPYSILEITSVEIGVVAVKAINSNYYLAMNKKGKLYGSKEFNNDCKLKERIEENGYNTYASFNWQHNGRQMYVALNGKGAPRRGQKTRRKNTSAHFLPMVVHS
Dickkopf-related protein 1 (Homo sapiens), sequence (O94907 whole entry, looked up): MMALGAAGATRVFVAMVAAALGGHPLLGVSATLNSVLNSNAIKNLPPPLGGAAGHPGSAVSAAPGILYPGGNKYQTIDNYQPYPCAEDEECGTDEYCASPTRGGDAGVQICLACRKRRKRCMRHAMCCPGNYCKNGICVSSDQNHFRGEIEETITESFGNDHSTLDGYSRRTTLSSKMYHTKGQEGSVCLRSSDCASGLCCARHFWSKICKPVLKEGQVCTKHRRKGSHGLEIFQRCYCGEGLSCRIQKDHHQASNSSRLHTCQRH

In the case of `CC(=O)NCCCC[C@@H]1NC(=O)[C@@H]2C[C@H](C(=O)NCCCCN(C)C)[C@H](c3ccc(O)cc3)N2C1=O`, the composite z-score in [1] was -0.165; in [2] it was -0.161; in assay [3], 0.704; in assay [5] it was -0.117; in [6] it was 0.0247; in [7], -0.588. For the same compound, the composite z-score was -0.723 in [8], 0.295 in assay [9] and -0.727 in [10]. The z-score in [4] is -1.12 (inactive).

In the case of `C=C(COC)/C(=C/C[C@H](OC(=O)c1ccncc1)c1cccc(OCCO)c1)c1cc(C(=O)OC)ccc1OC`, the composite z-score in assay [1] is 0.901; in assay [2], -0.0771; in assay [3], 0.195; in assay [5], 0.837; in assay [6] it was -0.208; in assay [7], -0.353. The composite z-score in assay [8] was 0.0001; in [9], -0.0833; in assay [10], 0.533. Besides, the z-score in assay [4] is -0.147 (inactive).

Regarding `COc1ccc([Si](C)(C)[C@@H]2[C@@H](CCn3cc([C@H](O)c4ccccc4)nn3)O[C@]3(C(=O)N(Cc4cccc(N5CCOC5=O)c4)c4ccccc43)[C@H]2C)cc1`, the composite z-score was -1.35 in assay [1]; -0.231 in assay [2]; 0.658 in [3]; -1.02 in assay [5]; -1.01 in [6]; -0.901 in assay [7]. The composite z-score in assay [8] was -0.995; in assay [9] it was -1.13; in assay [10] it was -0.495. Besides, the z-score in assay [4] is 1.7 (inactive).

As to `C=CCC(OC(C)=O)[C@@H]1[C@@H](N(Cc2cc3ccccc3o2)C(=O)c2ccc(C)cc2)c2cc(OCCCO)ccc2N1C(=O)c1ccc2ccccc2c1` (stereo not given in full), the composite z-score in assay [1] was -0.119; in [2], -0.0022; in assay [3] it was 0.263; in [5], 0.299; in assay [6], -0.274; in assay [7], 0.105. Besides, the composite z-score in assay [8] amounted to 0.194; in [9], 0.0379; in [10], 1.46. The z-score in [4] is -0.422 (inactive).

Turning to `CC(c1ccccc1)C(O)C1C=CC2C(=O)NC(=O)C2N1Nc1ccccn1` (stereo not given), the composite z-score in assay [1] amounted to 0.459; in assay [2], 0.0178; in [3] it was 0.585; in [5] it was 0.831; in assay [6], 0.767; in assay [7], 0.532. Also, the composite z-score is 1.01 in assay [8], 0.481 in assay [9] and 1.41 in assay [10]. Besides, in [4], the z-score is 1.63 (inactive).

Take `CCOC(=O)C1=CCC(c2ccc(C#N)cc2)N(S(=O)(=O)c2ccc(C)cc2)C1` (stereo not given): the composite z-score worked out at 1.13 in [1]; 1.22 in [2]; 1.05 in [3]; 0.637 in assay [5]; 1.29 in [6]; 0.555 in assay [7]. Besides, the composite z-score was 1.21 in assay [8], -0.0007 in assay [9] and 0.2 in assay [10]. Also, the z-score in assay [4] is -0.415 (inactive).

As to `O=c1cccc(CCc2ccccc2)o1`, the composite z-score in assay [1] was 0.931; in [2], -0.232; in assay [3] it was -0.44; in assay [5], 0.228; in assay [6], 0.599; in [7], -0.834. Moreover, the composite z-score in assay [8] is 0.153; in [9] it was 0.193; in [10] it was 0.532. In assay [4], the z-score is 0.722 (inactive).

With `CCCCC(CC)C(O)C1C=CC2C(=O)N(c3ccccc3)C(=O)C2N1Nc1ccccc1` (stereo not given), the composite z-score in [1] was 0.889; in assay [2] it was 0.674; in [3], 0.932; in [5] it was 0.753; in assay [6], 0.0129; in [7] it was -0.456. For the same compound, the composite z-score in assay [8] was 1.13; in assay [9], -0.648; in assay [10], 1.02. The z-score in [4] is -0.901 (inactive).

In the case of `COC(=O)c1ccc(C(O)C2C=CC3C(=O)N(C)C(=O)C3N2NC(=O)OC(C)(C)C)o1` (stereo not given), the composite z-score in [1] was 0.66; in [2], 0.49; in [3] it was 0.266; in [5], 0.558; in assay [6], 0.483; in assay [7], 0.557. For the same compound, the values for the composite z-score in assay [8], in [9] and in assay [10] were 0.622, -0.0526 and 0.399, respectively. The z-score in assay [4] was 1.26 (inactive).

Take `CCOC(=O)C1=CC[C@@H](c2ccccc2Cl)N(S(=O)(=O)c2ccc(C)cc2)C1`: the composite z-score in assay [1] is 1.17; in assay [2], 0.342; in assay [3], 0.928; in assay [5], 0.403; in assay [6], 0.196; in assay [7], -0.138. Also, the composite z-score in assay [8] was 0.0633; in assay [9], -0.794; in [10], 0.304. In addition, the z-score in assay [4] is -1.97 (inactive).

As to `CC(C)(C)N1CC=CC23O[C@@H]4C=CCOC(=O)[C@@H]4[C@H]2C(=O)N(CCCCCO)[C@@H]3C1=O` (stereo not given in full), the composite z-score in [1] was 1.12; in [2], -0.275; in [3], 0.0408; in [5], -0.804; in assay [6], -1.54; in assay [7], -1.63. Further, the composite z-score was -1.67 in assay [8], -0.499 in [9] and -0.0694 in assay [10]. For the same compound, the z-score in assay [4] is -0.018 (inactive).

For `COc1ccc(C#Cc2ccc3c(c2)[C@]2(C(=O)N3)[C@H](C(=O)NC[C@H](O)c3ccccc3)[C@H]3C(=O)O[C@H](c4ccccc4)[C@H](c4ccccc4)N3[C@@H]2c2ccccc2OCCO)cc1`, the composite z-score in assay [1] came out at 1.74; in [2], 0.408; in [3], 0.334; in assay [5], 0.877; in assay [6], 1.19; in assay [7], 0.186. In addition, the values for the composite z-score in assay [8], in assay [9] and in assay [10] were 1.16, 0.169 and -0.0953, respectively. Also, in [4], the z-score was -0.955 (inactive).

Turning to `[N-]=[N+]=NCc1ccccc1C[C@]1(C(=O)O)N=C(c2ccc(OCCCO)cc2)O[C@H]1c1ccccc1`, the composite z-score is 1.44 in assay [1]; 0.181 in assay [2]; 1.06 in assay [3]; -0.2 in assay [5]; 0.102 in assay [6]; -1 in assay [7]. Moreover, the composite z-score is -0.627 in assay [8], -0.94 in [9] and 0.884 in assay [10]. Moreover, the z-score in assay [4] is 0.624 (inactive).

For the compound `C=C[C@@H](COC(C)=O)N(Cc1ccc([N+](=O)[O-])cc1)S(=O)(=O)c1ccc(Br)cc1`, the composite z-score in [1] turned out to be 0.566; in assay [2], 0.965; in assay [3], 0.992; in [5], 0.599; in assay [6], 0.283; in assay [7], 0.292. Moreover, the composite z-score is 0.352 in [8], -0.0075 in [9] and 0.663 in [10]. The z-score in assay [4] is -0.807 (inactive).

With `N[C@@H](Cc1ccccc1)Cn1cc(-c2ccccc2)nn1`, the composite z-score in [1] was -0.334; in assay [2], 0.552; in assay [3], 0.932; in assay [5], -0.232; in assay [6], -0.595; in assay [7], 0.0157. In addition, the composite z-score is 0.0589 in assay [8], -0.328 in assay [9] and 0.458 in [10]. In [4], the z-score is -1.38 (inactive).

As for `CC(C)OC(=O)CC(=O)CC(O)c1ccc(C#N)cc1` (stereo not given), the composite z-score in assay [1] was -0.165; in assay [2], 0.715; in [3], 1.23; in assay [5], 0.169; in assay [6], 0.148; in assay [7], -0.361. The composite z-score in [8] is 0.078; in [9], -0.997; in [10] it was 0.891. Further, in [4], the z-score was -1.74 (inactive).
